Bioassay records: PubChem BioAssay, several laboratories
Rows were chosen to be rich in hits. Some 0.68% of all compounds tested hit in one or more screens of this group.
Mtb hypoxia inh: Mtb hypoxia fluorescent reporter inhibition; M. tuberculosis hypoxia-regulated fluorescent reporter, fluorescence; fluorescence inhibition, % (concentration not given with the values); 0.1% of 300,000 active; AID 1159583; in the data active = fluorescence inhibition mostly above about 23%, no sharp cut-off; inactive = mostly below about 17%
Rv3671c inh: Rv3671c (M. tuberculosis) protease inhibition; 0.048% of 320,000 active; AID 2606; inhibition, % at 5.96 µM; in the data active = inhibition above about 38%;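 note: extracellular domain of Rv3671c used as enzyme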
Sa RN4220 lethal: S. aureus RN4220 growth inhibition; OD600, 16 h; inhibition, % (concentration not given with the values); 0.33% of 330,000 active; AID 1259311; in the data active = inhibition above about 85%
Mtb bLac sens: beta-lactam sensitization of Mtb H37Rv; 0.27% of 330,000 active; AID 434955; inhibition, % at 25 µM; M. tuberculosis H37Rv growth with meropenem, percent inhibition; call rule not given here;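 note: growth measured after seven days incubation then overnight dye step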
ugtP null kill: kills S. aureus RN4220 lacking UgtP | S. aureus RN4220 ugtP deletion, OD600 growth, 16 h | growth inhibition, % (concentration not given with the values) | 0.54% of 330,000 active; in the data active = growth inhibition above about 68%
UGM FP inh: Mtb UDP-galactopyranose mutase inhibition; inhibition, % at 10 µM; P9WIQ1; AID 504406; 0.06% of 320,000 active; purified UGM, fluorescence polarization probe displacement; in the data active = inhibition above about 10%, passing the limit was not always enough
Target sequence (P9WIQ1 whole entry, looked up): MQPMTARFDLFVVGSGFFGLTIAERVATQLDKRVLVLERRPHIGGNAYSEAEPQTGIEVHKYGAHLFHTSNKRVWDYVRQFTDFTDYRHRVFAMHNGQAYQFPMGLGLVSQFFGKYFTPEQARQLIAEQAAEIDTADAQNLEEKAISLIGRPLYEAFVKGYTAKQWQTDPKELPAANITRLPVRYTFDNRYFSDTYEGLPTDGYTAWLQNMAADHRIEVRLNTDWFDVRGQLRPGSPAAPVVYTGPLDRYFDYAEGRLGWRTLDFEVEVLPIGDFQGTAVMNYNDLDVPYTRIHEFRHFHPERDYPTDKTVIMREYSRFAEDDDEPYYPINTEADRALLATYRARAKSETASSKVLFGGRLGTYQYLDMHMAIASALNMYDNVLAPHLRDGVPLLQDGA
Each line names hits and unclear results; the compound was inactive in the other large screens.

O=C(COC(=O)C1COc2ccccc2O1)Nc1cccc(F)c1 (stereo not given)	Mtb hypoxia inh 27.6
O/N=C/c1ccccc1OCc1ccccc1F	none (no result: Mtb hypoxia inh, Sa RN4220 lethal, ugtP null kill)
N#CC(C#N)=C1C=CC=CN1/C(=C\c1ccco1)C(=O)c1ccccc1	none
CC1=C(C(=O)OCC(Cl)(Cl)Cl)N2C(=O)C(NC(=O)Cc3ccccc3)C2SC1 (stereo not given)	none
CCCCCCC(=O)N1CCN(c2cc3c(cc2F)c(=O)c(C(=O)O)cn3CC)CC1	none (no result: Mtb hypoxia inh, Sa RN4220 lethal, ugtP null kill)
COC(=O)c1cccc(NC(=S)Nc2ccc(Cl)c(Cl)c2)c1	Sa RN4220 lethal 100.0, ugtP null kill 89.7
O=C(NC(=S)Nc1ccc(S(=O)(=O)Nc2nccs2)cc1)c1ccccc1F	none
O=C(Oc1c(Cl)cc(Cl)c2cccnc12)c1ccco1	Sa RN4220 lethal 98.7, ugtP null kill 98.5
COCc1cccc(C2=CC(=O)CC(c3ccc(F)cc3)C2)c1 (stereo not given)	none (no result: Rv3671c inh, Mtb bLac sens, UGM FP inh)
O=C(Nc1ccc(F)cc1)NC1(C(=O)NCc2ccco2)CCCCC1	none
CCc1cc(-c2n[nH]c(C)c2Oc2ccc(C(C)C)cc2)c(O)cc1O	Sa RN4220 lethal 86.4, ugtP null kill 98.9
Cn1cccc1C(=O)OCc1ccc(C(C)(C)C)cc1	ugtP null kill 94.2
COc1ccc(C2=Nc3nc(-c4ccccc4)cn3C(c3ccc(OC)cc3)C2)cc1 (stereo not given)	ugtP null kill 85.2 (no result: Rv3671c inh, Mtb bLac sens, UGM FP inh)
CC(C)CCOC(=O)C[N+](C)(C)CCOC1CC2CCC1(C)C2(C)C (stereo not given)	Mtb hypoxia inh 41, ugtP null kill 101
NC(=O)C1CCCNc2c(I)cc([N+](=O)[O-])cc2C(=O)NC(Cc2ccccc2)C(=O)NC(Cc2cnc[nH]2)C(=O)N1 (stereo not given)	none (no result: Rv3671c inh, Mtb bLac sens, UGM FP inh)
COC(=O)c1cc(NC(=S)Nc2cc(Cl)cc(Cl)c2)cc(C(=O)OC)c1	Sa RN4220 lethal 99.2, ugtP null kill 99.3
CC(O)C1CNCCN1CCc1cccc(F)c1 (stereo not given)	none (no result: Rv3671c inh, Mtb bLac sens, UGM FP inh)
CCOC(=O)C1C2COc3ccc(Cl)cc3C2N2C(=O)c3cc(OC)ccc3NC(=O)[C@@]12C (stereo not given in full)	none (no result: Rv3671c inh, Mtb bLac sens, UGM FP inh)
NC1=NC[C@H](Cc2ccc(O)cc2)N1CCCCC1CCCCC1	Sa RN4220 lethal 100.3, ugtP null kill 100.3
O=C(c1ccccc1)c1c2c(cc3sc4ccccc4[n+]13)-c1cccc3cccc-2c13	Sa RN4220 lethal 100, ugtP null kill 100
CC(=NN=C(N)SC1CC(=O)N(c2cccc(Cl)c2)C1=O)c1cccs1 (stereo not given)	none (no result: Rv3671c inh, Mtb bLac sens, UGM FP inh)
COC(=O)c1cccc(NC(=S)Nc2cccc(Cl)c2C)c1	none
CCN1C(=O)NC(=Cc2ccc(Sc3ccc(C)cc3)o2)C1=O	none (no result: Rv3671c inh, Mtb bLac sens, UGM FP inh)
CCCCCCOC(=O)C[N+](C)(C)CCOC1CC2CCC1(C)C2(C)C (stereo not given)	none
COC(=O)C1=C(c2ccc(-c3ccccc3)c(F)c2)CC2CCC1N2C(=O)N1CCc2cc(OC)c(OC)cc2C1 (stereo not given)	none (no result: Rv3671c inh, Mtb bLac sens, UGM FP inh)
COc1ccccc1C=CC(=O)NCC(=O)NN=Cc1ccc2c(c1)OCO2	none (no result: Rv3671c inh, Mtb bLac sens, UGM FP inh)
CCc1nnc(NS(=O)(=O)c2ccc(NC(=S)NC(=O)c3ccc(Br)cc3)cc2)s1	ugtP null kill 85.9
C=CCC(CC(=O)OC(C)(C)C)C(=O)OCC1CCCN1C(=O)C(CC=C)CC(=O)N(CCO)Cc1ccccc1 (stereo not given)	none (no result: Rv3671c inh, Mtb bLac sens, UGM FP inh)
CC1(C)C(O)CC[C@@]2(C)C1CC[C@]1(C)C2C(=O)C=C2C3C[C@@](C)(C(=O)O)CC[C@]3(C)CC[C@]21C (stereo not given in full)	ugtP null kill 87.0 (no result: Rv3671c inh, Mtb bLac sens, UGM FP inh)
CC(C)NC(=O)N(C)CC1Oc2ccc(NS(=O)(=O)c3ccc(F)cc3)cc2C(=O)N(C(C)CO)CC1C (stereo not given)	none (no result: Rv3671c inh, Mtb bLac sens, UGM FP inh)
CC(C)C1NC(=O)c2cc([N+](=O)[O-])cc(I)c2NCCCC(C(=O)NC(CC(=O)O)C(N)=O)NC(=O)C(CO)NC1=O (stereo not given)	none (no result: Rv3671c inh, Mtb bLac sens, UGM FP inh)
